Experimental findings from PubChem BioAssay are described below.

Active and inactive are the calls of the source.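 The calls were made as follows: active = inhibition above 20% together with a positive visual image hit; inconclusive = visual image hit but inhibition not above 20%; inactive = no visual image hit.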

A short description of this assay: inhibitors of TNFa-induced NFkB p65 translocation, primary screen, imaging, HUVEC, MLSMR starter and 10KST1 sets (AID 438).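 Also: compound added about 3h40 before a 20 min TNFalpha stimulation.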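 As to inhibition: signal is the nuclear over cytoplasmic p65 intensity ratio per well.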 As to conditions: HUVEC TNFa-induced p65 nuclear translocation; cell count: measured here: nuclei count (cytotoxicity indicator), at 2.08 µM; inhibition: at 2 µM, stronger effect = higher value, 0% TNFa-plus-vehicle, 100% no-TNFa wells.
As to `CCOP(=O)(c1ccc(N(C)C)cc1)C(O)c1c(Cl)cccc1Cl` (stereo not given), the inhibition is -3.5% (inactive) and the cell count was 220.
In the same order, the values of `Cc1[nH]n(C(N)=S)c(=O)c1C(c1ccccc1)C(C#N)C#N` (stereo not given) are 9.6% (inactive) and 694.
As to `CCNc1ccc2c(Cl)cc(=O)oc2c1`, the cell count amounted to 356 and the inhibition was -2.5% (inactive).
As to `Cc1ccnc(NS(=O)(=O)c2ccc(NC(=O)Cc3cccs3)cc2)n1`, the inhibition is 6.3% (inactive) and the cell count was determined as 301.
In the same order, the values of `O=c1oc2ccccc2c(O)c1CN1CCCCC1` are 2.9% (inactive) and 361.
The corresponding values for `CCOCCn1c(CN2CCC(Cc3ccccc3)CC2)nc2c1c(=O)n(C)c(=O)n2C` are 10.6% (inactive) and 598.
In the same order, the values of `NC(=O)c1cc(-c2ccccc2)nc(N2CCOCC2)n1` are 6.7% (inactive) and 532.
Turning to `O=C(CN1C(=O)c2ccccc2S1(=O)=O)Nc1ccc(S(=O)(=O)N2CCCCCC2)cc1`, the inhibition was -2.6% (inactive) and the cell count was found to be 727.
The corresponding values for `COC(=O)C1=C(C)Nc2ncnn2C1c1ccc(C)o1` (stereo not given) are 4.7% (inactive) and 620.
For the compound `CC1Cc2ccccc2N1C(=O)c1cnsn1` (stereo not given), the inhibition was -4.5% (inactive) and the cell count stood at 623.
The corresponding values for `COc1ccc(C(=O)OCC(=O)NCc2ccco2)cc1OC` are -18.9% (inactive) and 573.
In the same order, the values of `CCOC(=O)Cn1c(S(=O)(=O)Cc2ccccc2)nc2ccccc21` are 5.5% (inactive) and 811.
The corresponding values for `CCOC(=O)C1CCN(c2c(NC3CCCCCCC3)c(=O)c2=O)CC1` are 2.8% (inactive) and 897.
As to `COc1ccc2c(c1)C1(Nc3ccccc3-c3nc4ccccc4n31)C(=O)N2` (stereo not given), the cell count was determined as 240 and the inhibition was 5.7% (inactive).
The corresponding values for `Cc1cccc(NC(=O)CC2NC3CCCCC3NC2=O)c1` (stereo not given) are 384 and -4.8% (inactive).
